Screening data deposited in PubChem BioAssay by National Center for Advancing Translational Sciences (NCATS).
Only some compounds are listed: those with a hit (about 4.4% of all), similar ones and a draw of the others.
TRHR ag = TRH receptor (human) agonism; P34981; TRHR cells, calcium flux fluo-8, FDSS agonist mode; activation, % at 2 µM; 360,000 compounds, 0.18% hits; AID 493084; further: 0% is about no effect
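TRHR-expressing cells, plated overnight in medium with 10% serum, were loaded with fluo-8 calcium dye at room temperature. After a 10 s baseline, library compound was pin-added and calcium release was recorded kinetically (ex 480/em 530) as agonist response.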
D1 ag = agonists of human D1 dopamine receptor. P21728. HEK293 T-REx D1 cells, calcium flux, agonist mode. activation, % at 2 µM. 360,000 compounds, 1% hits. AID 504660; further: 0% is about no effect
Target sequence (P21728 whole entry, looked up): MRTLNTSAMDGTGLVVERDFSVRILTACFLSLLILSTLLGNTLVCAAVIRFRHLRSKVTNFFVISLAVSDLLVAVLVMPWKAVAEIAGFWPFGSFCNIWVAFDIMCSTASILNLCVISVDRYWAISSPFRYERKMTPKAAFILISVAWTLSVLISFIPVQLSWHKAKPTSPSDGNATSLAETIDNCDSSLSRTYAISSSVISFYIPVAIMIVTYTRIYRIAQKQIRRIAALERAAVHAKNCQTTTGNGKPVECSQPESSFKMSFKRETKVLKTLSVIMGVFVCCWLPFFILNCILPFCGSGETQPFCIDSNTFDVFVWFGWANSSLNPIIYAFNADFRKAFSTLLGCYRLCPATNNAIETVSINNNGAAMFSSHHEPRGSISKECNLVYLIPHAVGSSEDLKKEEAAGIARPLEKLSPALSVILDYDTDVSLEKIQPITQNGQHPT
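Agonism was scored from calcium flux recorded over 180 s (1 read/s) after pintool compound addition, following a 10-cycle baseline. Cells were inducible force-coupled HEK293 TREx D1, plated overnight at 30 C and loaded with no-wash calcium dye.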
TRHR enhancer = TRH receptor (human) allosteric enhancement | TRHR cells, fluo-8 calcium fluorescence, EC20 TRH enhancement | enhancement, % at 2 µM | 360,000 compounds, 0.66% hits | AID 493056; in the data active means enhancement above about 30%; further: 0% is about no effect
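TRHR-expressing cells loaded with fluo-8 calcium dye were read kinetically (ex 480/em 530) during compound addition, then stimulated with an EC20 of TRH (10 nM final). Enhancement of the Gq-mediated intracellular calcium response was scored.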
D1 antag = antagonists of human D1 dopamine receptor. P21728. HEK293 TREx D1 cells, calcium flux, dopamine EC80; hits give low values. activity change, negative = inhibition, % at 10 µM. 360,000 compounds, 3.2% hits. AID 504652; in the data active means activity change below about -30%; further: on the % scale 0 is the no-effect control and ±100 the full control effect
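Using tetracycline-induced force-coupled D1 Hek293 cells and a calcium dye, signals were followed for 180 s after compound, then for 180 s after EC80 dopamine, to detect inhibitors.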
D1 potentiator = potentiators of human D1 dopamine receptor; P21728; HEK293 TREx D1 cells, calcium flux, dopamine EC20 potentiation; potentiation, % at 10 µM; 360,000 compounds, 0.036% hits; AID 504651; in the data active means potentiation above about 30%; further: 0% is about no effect
USP1 inh = USP1/UAF1 (human) deubiquitinase inhibition; O94782; recombinant USP1/UAF1, Ub-Rhodamine cleavage fluorescence; Potency, µM (series often up to 57.1 µM), without a hit: at the top dose activity change, negative = inhibition, most hits filed as inhibitors; 390,000 compounds, 0.23% hits; AID 743255; active means well fitted inhibition curve with a large enough effect; inconclusive means small, poorly fitted or top-dose-only effect; inactive means no such curve, though single readings can be large or run the other way; further: potency means the concentration at half of the fitted maximal effect; on the % scale 0 is the no-effect control and ±100 the full control effect; nearly all actives have a fitted effect of over 60% in size
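High-throughput fluorogenic screen: 1nM USP1/UAF1 complex, Ub-Rho substrate 150nM final, 50mM HEPES pH 7.8 with 0.5mM EDTA, 0.1 mg/ml BSA, 1mM TCEP and 0.01% Tween-20.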
* hit, by the source's call; u = inconclusive; x = no result given; ! = a repeat was not active; [ ] = another dose, or the depositor's remark. Unless noted, no stated cut-off is given here; in the data, active means activation above about 30%; inactive means the rest.

SMILES	TRHR ag	D1 ag	TRHR enhancer	D1 antag	D1 potentiator	USP1 inh
CCOc1ccccc1NC(=O)C(=O)Nc1ccc2nc3n(c(=O)c2c1)CCCCC3	1	1	1	7	1	-16%[11.4 µM]
CCC(C)N(CCNC(=O)c1ccc2c(c1)NC(=O)c1ccccc1S2)C1CCCCC1 (configuration not stated)	2	30*	-9	1	-2	-20%
CCC(CC)NCc1ccc2c(c1)c1ccccc1n2CC	-1	60*	2	12	2	-19%
CC(C)(C)NC(=O)c1oc2ccccc2c1COc1ccccc1	0	31*	-8	7	6	-21%
Cc1ccc(/C=C2\SC(=S)N(CCCC(=O)Nc3cc(C)on3)C2=O)cc1	0	0	0	-3	-1	-10%
CC(C)C(=O)Nc1cccc(NC(=O)c2cccc(Br)c2)c1	0	5	-4	-32*	-11	-27%
CCCCCn1nc(C(=O)N2CCc3ccccc32)c2ccccc2c1=O	-1	1	-3	-51*	-4	-13%
Cc1ccc(C2C3=C(NCCN=C3c3ccccc3)C(=O)N2c2ccccc2)cc1 (configuration not stated)	1	5	1	15	-2	5%
Cc1ccc(N(CC(=O)NCc2ccc(OC(C)C)cc2)S(=O)(=O)N(C)C)cc1	0	-1	7	1	0	5%
O=C(COC(=O)c1cccs1)Nc1ccccc1C(F)(F)F	1	32*	11	-32*	-4	-22%
O=C(NC1CSCC1OC(=O)c1ccccc1)c1ccccc1 (configuration not stated)	-1	3	-1	-39*	-7	-25%
Cc1ccc(N(CC(=O)Nc2ccc(F)cc2F)S(=O)(=O)c2cccs2)cc1	0	8	-1	-9	0	-2%
Cn1c2cc(B(O)O)sc2c2cnn(Cc3c(F)cccc3Cl)c(=O)c21	3	11	6	-7	-8	x
Cc1nnc(SCC(=O)c2c(N)n(Cc3ccccc3)c(=O)n(C)c2=O)n1C	1	3	3	20	-1	-16%
CCOc1ccc(NC(=O)Cc2csc(COc3cccc(C)c3)n2)cc1	0	-1	-2	4	0	-19%
Cc1ccc(C)c(C(=O)COC(=O)CN2C(=O)C3C4CCC(C4)C3C2=O)c1 (configuration not stated)	0	2	0	-11	-10	-11%
CC(C)(C)C1CCC(OCC(O)CN2CCN(Cc3ccccc3)CC2)CC1 (configuration not stated)	0	8	32*	-2	6	-11%
CCCCN1C(=O)c2[nH]nc(-c3ccccc3O)c2C1c1ccc(C(C)(C)C)cc1 (configuration not stated)	0	3	1	37	3	-4%
CC(C)Oc1cccc(C(=O)NC(=S)Nc2ccccc2)c1	-2	5	-6	-35*	-4	-20%
FC(F)(F)c1cccc(NC(=S)NNC(=S)Nc2cccc(C(F)(F)F)c2)c1	0	2	-3	-34*	-5	x
CC(=O)C1=C(O)CC(C)(C)CC1=NCc1nc2ccccc2[nH]1	0	2	-3	0	-2	-22%
Cn1c(=O)oc2cc(S(=O)(=O)NC(Cc3ccccc3)C(=O)NCc3ccccc3Cl)ccc21 (configuration not stated)	1	1	-11	5	-3	-12%
Cc1ccc(N(C)S(=O)(=O)c2cccc(C(=O)Nc3ccc(N4CCOCC4)cc3)c2)cc1	1	3	12	-39*	-7	-6%
CN1C(=O)Cc2cc(S(=O)(=O)NCCc3ccc(Cl)cc3)ccc21	1	2	40*!	1	-1	-1%
C#CCOCCOCCOCCNc1nc(N2CCN(C(=O)CCCCCCCCCCNC(=O)Cn3cc(CCCCCN)nn3)CC2)nc(N2CCN(C(=O)CCCCCCCCCCNC(=O)Cn3cc(CCCCCN)nn3)CC2)n1	5	38*	-3	37	53*	-21%
SMILES	TRHR ag	D1 ag	TRHR enhancer	D1 antag	D1 potentiator	USP1 inh
CCOc1ccc(NC(=O)CCN2C(=O)CSc3ccccc32)cc1	0	3	7	-13	1	-25%
O=C1C(=O)N(c2cccc(Cl)c2)C(c2ccccc2[N+](=O)[O-])/C1=C(\O)c1ccccc1 (configuration not stated)	1	3	-2	-51*	-9	-9%
CCc1cccc(CC)c1NC(=O)Cn1nnc2sc3c(c2c1=O)CCCC3	2	2	-1	-2	-4	-2%
O=C1COc2ccc(-c3cc(-c4ccccc4)c4c(n3)-c3cc(Cl)ccc3OC4)cc2N1	2	-1	-6	10	3	-8%
COc1ccccc1N1CCN(S(=O)(=O)c2ccc(F)c(C(=O)Nc3ccc(C)c(F)c3)c2)CC1	0	-1	-6	-1	-1	u
CN1C(=O)/C(=C\c2ccc(N(C)C)cc2)OC1=S	203*	523*	8	-66*	-6	u
CN(C1CCCCC1)S(=O)(=O)c1ccc(C(=O)Nc2sc3c(c2C(N)=O)CC(C)(C)NC3(C)C)cc1	0	28	2	0	7	-29%
O=C1C(=O)N(C2CCN(C(=O)c3ccccc3F)CC2)CCN1Cc1ccc(F)cc1	0	3	-1	-11	-3	u
CC1CCCCN1C(=O)CSc1nnc2c(n1)[nH]c1ccc(F)cc12 (configuration not stated)	0	0	5	-4	1	-17%
COc1ccc(CCNc2oc(COc3ccccc3F)nc2C#N)cc1	1	3	-7	-67*	-10	-24%
Cc1ccc(-c2nn(-c3cc(Cl)ccc3[N+](=O)[O-])c(=O)c3ccccc23)cc1C	0	0	-11	-49*	1	-8%
O=C(COc1ccc(S(=O)(=O)NC2CCCCC2)cc1)NC1CCCC1	-1	4	1	-43*	-2	-19%
CCCCCN1C(C(=O)c2ccccc2)=C(NC(=O)c2ccc(OC)cc2)c2ccccc2S1(=O)=O	0	2	19	10	-3	-12%
CCOc1ccc(Nc2nc(N)c([N+](=O)[O-])c(N3CCOCC3)n2)cc1	1	1	38*	-1	-6	-19%
CN(c1ccccc1)S(=O)(=O)c1ccc(Cl)c(C(=O)Nc2ccc(-c3nc4ccccc4[nH]3)cc2)c1	0	5	4	-30*	-10	-17%
COc1ccc(S(=O)(=O)N2CCCCCC2)cc1NC(=O)CCNC(=O)c1ccccc1Cl	x	x	x	x	x	-17%
O=C(COC(=O)C1CCN(c2ccc(C(F)(F)F)cn2)CC1)Nc1ccc(Cl)cn1	2	9	9	-59*	-18	-21%
O=C(O)c1ccc(N=NNc2cccc([N+](=O)[O-])c2)cc1	0	1	2	12	-1	-16%
O=[N+]([O-])c1ccc(NC(=S)NCCc2ccc(F)cc2)cc1	1	17	-11	-26	-13	-14%
CC1(C)N=C(c2ccc(F)cc2)C(=O)N1CC(=O)Nc1ccccc1Cl	0	18	3	-4	1	-21%
COc1ccc(CNC(=O)C2CCCN(S(=O)(=O)N(C)c3ccc(F)cc3)C2)cc1OC (configuration not stated)	0	4	-2	-27	-6	-26%
CCCCCCCCCCCCCCCC[N+](C)(C)CC	0	41*	-9	-25	-7	u
